# Results from PubChem BioAssay (NCATS).
# “And” between values parts separate entries of the source, which are not always exact repeats. Identical values can stand only once. Records with an inconclusive call do not appear. A call without a number means that no potency is given here. The source made the active and inactive calls. Unless noted, calls follow the shape of the dose curve; as a rule, active = well fitted curve in the direction sought with a large enough effect; inconclusive = small, poorly fitted or top-dose-only effect, or another doubt; inactive = no such curve, though single readings can be large; an effect the other way counts as inactive or inconclusive.
# Key:
# [1] = target: Cytochrome P450 1A2 (Homo sapiens) (UniProt P05177); assay: p450-cyp1a2 (AID 410; calls by dose curve; also: potency is read from the fitted curve at half-maximal effect)
# In short: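 Read-out is luminescence from luciferin produced by CYP1A2 demethylation of Luciferin-ME (100uM, at Km). Detection reagent stopped the 60 min NADPH-dependent reaction; signals were normalized to 57 uM furafylline.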
# [2] = target: Glucocorticoid receptor (Homo sapiens) (UniProt P04150); assay: GR-GFP Redistribution (AID 450;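 active = compounds whose dose series gives a full or clear partial fitted curve of increased nuclear translocation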; also: potency is read from the fitted curve at half-maximal effect); details: U2OS GR-GFP nuclear translocation, laser cytometry, 2 h
# [3] = target: Glucocorticoid receptor (Homo sapiens) (UniProt P04150); assay: GR-EFC Redistribution (AID 451; calls by dose curve; also: potency is read from the fitted curve at half-maximal effect); details: CHO-K1 GR-EFC translocation, beta-gal luminescence, 2 h
# In short: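 CHO-K1 cells stably expressing nuclear-localized β-gal enzyme acceptor and GR fused C-terminally to the enzyme donor fragment; ligand-driven nuclear translocation restores β-gal by complementation. Compounds titrated up to 46 uM final, 2 h at 37 °C; luminescence read.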
# [4] = target: Mitogen-activated protein kinase 10 (Mus musculus) (UniProt Q61831); assay: JNK3 AlphaScreen Assay (AID 530; active = well fitted curve in either direction with a large enough effect, not every such curve was filed as active;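 also: kinase came from lysate of stimulated human HepG2 cells; signal reports phosphorylation of biotinylated GST-cJun 1-79 at Ser73 with 10 µM ATP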)
# In short: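 Biotinylated GST-cJun(1-79) served as substrate for JNK3 in HepG2 lysates stimulated with IL-1beta and TNF-alpha. ATP was 10 uM final, pH 7.6. Ser73 phosphorylation was quantified by AlphaScreen (680 nm excitation).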
# [5] = target: 3',5'-cyclic-AMP phosphodiesterase 4B (Homo sapiens) (UniProt Q07343); assay: qHTS Assay for Inhibitors of PDE-IV (AID 607; active = well fitted activation curve with a large enough effect in the main read-out, with a control signal flat, not every such curve was filed as active)
# In short: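 HEK293 ACTOne cells with CNG channel (1000/well), endogenous PDE4; membrane potential dye, compounds up to 22.9 uM final. Fluorescence Ex 535/Em 590; RO 20-1724 (100 uM final) as reference.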
# [6] = qHTS Assay for Lipid Storage Modulators (AID 1519; calls by dose curve); details: Drosophila S3 cells, BODIPY lipid droplet/cell ratio, laser cytometry, cells loaded with oleic acid; for activity change, negative = inhibition: at 57.5 µM (top of the series)
# In short: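 Cells seeded at 5,000 per well were treated with compounds over a concentration series and loaded with oleic acid (400 uM, as added). Lipid droplet fluorescence (488 nm excitation, 500-530 nm channel) was read by laser-scanning cytometry and normalized to 20 uM Triacsin C.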
# [7] = Primary qHTS for small molecule stabilizers of the endoplasmic reticulum resident proteome: Secreted ER Calcium Modulated Protein (SERCaMP) assay (AID 1508630)
# In short: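 The SH-SY5Y reporter protocol was run at 3 concentrations up to 38.3 uM (primary) or 11 concentrations (follow-up): 16 h compound, 100 nM thapsigargin for 4 h, then extracellular luciferase luminescence.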
# [8] = tested on: Zika virus NS2B-NS3 protease (linked construct); assay: Primary screen NINDS Rhodamine qHTS for Zika virus inhibitors (AID 1347160); also: potency is read from the fitted curve at half-maximal effect; nearly all actives have a fitted effect of over 55% in size
# In short: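 Each compound, titrated, sat 15 min with 25 nM linked protease before 1.5 microM Rhodamine110 substrate went in. Fluorescence gain over the next 15 min, in pH 8.0 Tris with Tween 20, gave Hill-fitted curves.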
# [9] = OV-KATE Cancer Cell Toxicity qHTS against the NCATS CANVASS Library (AID 1347345)
# In short: (§1)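 In this cytotoxicity screen, 1000 cells per well rested 4 hours, then received compound (11 concentrations) for a 72-hour incubation; an ATP-dependent luminescent signal (CellTiter-Glo) was the endpoint.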
# [10] = OV-SAHO Cancer Cell Toxicity qHTS against the NCATS CANVASS Library (AID 1347348); also: nearly all actives have a fitted effect of over 55% in size
# In short: as §1
# [11] = COV-362 Cancer Cell Toxicity qHTS against the NCATS CANVASS Library (AID 1347352)
# In short: (§2)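 Using an ATP-based luminescent reagent after three days of treatment, toxicity is scored across an eleven-concentration range in wells holding 1000 cells each.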
# [12] = UWB1.289-WTBRCA1 Cancer Cell Toxicity qHTS against the NCATS CANVASS Library (AID 1347354)
# In short: as §2
# [13] = HEK293 24hr Apoptosis Induction qHTS against the NCATS CANVASS Library (AID 1347359)
# In short: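 HEK293 cells (500/well, DMEM + 10% FBS) were exposed to compounds in an 11-point series for 24 hours at 37 degrees C, then caspase-3/7 activity was read by Caspase-Glo DEVD luciferase luminescence after 15 min.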
# [14] = HEK293 12hr Apoptosis Induction qHTS against the NCATS CANVASS Library (AID 1347361)
# In short: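 500 HEK293 cells/well; cpds pin-transferred, 11-pt conc series; 12 h, 37 degrees C/5% CO2; Caspase-Glo 3/7 added, 15 min RT dark; luminescence.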
# [15] = tested on: NAD(P)H diaphorase (Clostridium kluyveri); assay: Diaphorse counterscreen qHTS: Assay Interference Panel against the NCATS CANVASS Library (AID 1347362)
# In short: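 Clostridium kluyveri diaphorase in PBS with 0.01% Tween-20 was preincubated 15 min at room temperature in the dark with compounds (11-point series). Resorufin fluorescence (ex 525/20, em 598/25) was read 5 min after adding resazurin/NADH.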
# [16] = target: Luciferin 4-monooxygenase (Photinus pyralis) (UniProt P08659); assay: Firefly luciferase counterscreen qHTS: Assay Interference Panel against the NCATS CANVASS Library (AID 1347363)
# In short: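 Purified P. pyralis luciferase was added to compounds (11-point series) preincubated 15 min at room temperature with substrate containing 0.013 mM D-luciferin and 0.013 mM ATP; luminescence was read after 5 min.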
# [17] = target: DNA dC->dU-editing enzyme APOBEC-3G (Homo sapiens) (UniProt Q9HC16); assay: qHTS for inhibitors of Vif-A3G interactions: Validation (AID 588379)
# In short: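 Yellow fluorescence (Ex 488, Em 500-530) of Vif-coexpressing HeLa A3G-eYFP cells, scanned by Acumen cytometer, reports blocked A3G degradation. Cells plated at 700/well overnight at 37 deg C before compound addition, then a further overnight compound incubation at 37 deg C.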
# [18] = measured here: cell count channel max response
# [19] = measured here: lipid channel max response
# Sequence of 3',5'-cyclic-AMP phosphodiesterase 4B (Homo sapiens) (Q07343 whole entry, looked up): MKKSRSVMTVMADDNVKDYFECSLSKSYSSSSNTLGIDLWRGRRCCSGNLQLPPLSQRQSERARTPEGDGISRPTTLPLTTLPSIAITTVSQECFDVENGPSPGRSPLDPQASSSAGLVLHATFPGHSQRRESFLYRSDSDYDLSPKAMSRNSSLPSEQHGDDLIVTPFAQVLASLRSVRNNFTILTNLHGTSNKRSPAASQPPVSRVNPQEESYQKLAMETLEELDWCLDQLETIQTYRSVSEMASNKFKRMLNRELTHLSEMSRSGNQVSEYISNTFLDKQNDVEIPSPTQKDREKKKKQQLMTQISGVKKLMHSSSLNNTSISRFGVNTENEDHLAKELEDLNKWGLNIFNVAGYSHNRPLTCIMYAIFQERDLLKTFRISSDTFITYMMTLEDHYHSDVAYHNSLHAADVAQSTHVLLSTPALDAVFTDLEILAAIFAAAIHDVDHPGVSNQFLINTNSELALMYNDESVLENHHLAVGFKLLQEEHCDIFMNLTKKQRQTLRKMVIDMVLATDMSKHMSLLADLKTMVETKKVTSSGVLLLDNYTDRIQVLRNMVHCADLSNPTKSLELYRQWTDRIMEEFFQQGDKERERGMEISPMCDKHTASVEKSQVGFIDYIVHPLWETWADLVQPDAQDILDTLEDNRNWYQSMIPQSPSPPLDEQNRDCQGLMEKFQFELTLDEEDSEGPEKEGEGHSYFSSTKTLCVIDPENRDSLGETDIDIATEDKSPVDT
# Sequence of Glucocorticoid receptor (Homo sapiens) (P04150 whole entry, looked up, the tested form may be a part): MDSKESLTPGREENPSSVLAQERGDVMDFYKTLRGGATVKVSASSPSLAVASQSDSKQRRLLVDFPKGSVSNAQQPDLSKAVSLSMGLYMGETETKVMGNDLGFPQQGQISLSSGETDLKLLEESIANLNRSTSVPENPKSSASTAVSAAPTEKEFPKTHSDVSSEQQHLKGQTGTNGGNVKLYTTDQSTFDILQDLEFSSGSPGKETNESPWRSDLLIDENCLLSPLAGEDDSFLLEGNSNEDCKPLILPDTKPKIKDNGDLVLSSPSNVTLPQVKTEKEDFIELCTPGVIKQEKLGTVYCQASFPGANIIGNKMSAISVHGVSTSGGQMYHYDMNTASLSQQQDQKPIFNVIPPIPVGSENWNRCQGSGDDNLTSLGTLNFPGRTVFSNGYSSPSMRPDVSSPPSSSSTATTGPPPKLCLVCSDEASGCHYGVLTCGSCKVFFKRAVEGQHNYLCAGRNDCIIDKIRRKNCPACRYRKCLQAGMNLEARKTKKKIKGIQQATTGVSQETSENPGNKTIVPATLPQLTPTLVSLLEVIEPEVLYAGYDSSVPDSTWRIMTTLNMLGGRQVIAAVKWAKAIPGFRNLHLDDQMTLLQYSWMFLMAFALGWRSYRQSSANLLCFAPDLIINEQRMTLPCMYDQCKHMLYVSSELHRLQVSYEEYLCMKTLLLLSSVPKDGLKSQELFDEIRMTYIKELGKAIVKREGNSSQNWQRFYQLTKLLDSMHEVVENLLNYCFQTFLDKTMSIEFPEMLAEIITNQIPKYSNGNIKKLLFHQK
# Sequence of DNA dC->dU-editing enzyme APOBEC-3G (Homo sapiens) (Q9HC16 whole entry, looked up): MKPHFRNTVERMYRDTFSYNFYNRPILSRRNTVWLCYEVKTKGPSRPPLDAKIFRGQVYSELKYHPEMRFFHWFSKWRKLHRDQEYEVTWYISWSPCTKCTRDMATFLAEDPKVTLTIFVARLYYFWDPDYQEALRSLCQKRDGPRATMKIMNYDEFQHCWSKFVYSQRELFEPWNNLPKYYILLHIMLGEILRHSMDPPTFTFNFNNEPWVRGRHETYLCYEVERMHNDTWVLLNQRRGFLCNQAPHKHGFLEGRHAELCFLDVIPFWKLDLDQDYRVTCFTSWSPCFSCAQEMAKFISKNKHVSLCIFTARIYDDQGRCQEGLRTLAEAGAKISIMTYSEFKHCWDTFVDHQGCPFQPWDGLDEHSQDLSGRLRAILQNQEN
# Sequence of Cytochrome P450 1A2 (Homo sapiens) (P05177 whole entry, looked up): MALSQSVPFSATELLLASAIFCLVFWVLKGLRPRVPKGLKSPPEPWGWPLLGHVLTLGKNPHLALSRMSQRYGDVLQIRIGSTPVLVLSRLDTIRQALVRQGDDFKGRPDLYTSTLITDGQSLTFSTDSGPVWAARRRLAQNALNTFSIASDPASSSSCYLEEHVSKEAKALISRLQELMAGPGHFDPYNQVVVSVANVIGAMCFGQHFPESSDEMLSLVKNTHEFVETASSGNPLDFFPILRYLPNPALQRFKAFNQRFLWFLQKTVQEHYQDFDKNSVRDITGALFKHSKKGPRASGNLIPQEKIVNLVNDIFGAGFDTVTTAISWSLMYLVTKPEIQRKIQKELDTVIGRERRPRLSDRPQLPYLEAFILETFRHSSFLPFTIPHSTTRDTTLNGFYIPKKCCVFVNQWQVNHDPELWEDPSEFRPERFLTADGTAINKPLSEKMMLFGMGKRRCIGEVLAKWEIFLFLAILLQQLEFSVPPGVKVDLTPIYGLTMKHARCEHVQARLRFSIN
# Sequence of Luciferin 4-monooxygenase (Photinus pyralis) (P08659 whole entry, looked up): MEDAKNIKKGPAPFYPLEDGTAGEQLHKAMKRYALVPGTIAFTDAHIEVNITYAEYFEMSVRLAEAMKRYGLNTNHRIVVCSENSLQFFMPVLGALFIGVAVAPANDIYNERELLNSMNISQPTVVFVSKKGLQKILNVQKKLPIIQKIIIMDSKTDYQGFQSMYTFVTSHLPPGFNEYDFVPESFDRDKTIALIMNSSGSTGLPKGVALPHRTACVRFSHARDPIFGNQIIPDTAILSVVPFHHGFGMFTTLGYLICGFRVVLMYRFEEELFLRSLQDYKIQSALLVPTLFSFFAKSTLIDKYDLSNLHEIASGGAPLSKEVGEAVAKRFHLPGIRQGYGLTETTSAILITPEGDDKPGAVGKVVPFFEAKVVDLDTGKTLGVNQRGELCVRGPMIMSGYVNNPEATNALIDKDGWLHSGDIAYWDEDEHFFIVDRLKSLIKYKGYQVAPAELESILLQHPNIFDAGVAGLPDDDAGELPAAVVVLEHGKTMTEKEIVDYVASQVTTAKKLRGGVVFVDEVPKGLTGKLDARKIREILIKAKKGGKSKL
smiles,measurement,setting,value
CP(=O)(O)CCCN,Potency,[1],inactive
same,Potency,[2],> 46 µM (inactive)
same,Potency,[3],> 46 µM (inactive)
same,outcome,[4],inactive
same,Potency,[5],inactive
same,"activity change, negative = inhibition",[6],-0.195% (inactive)
same,max response,[6]; [18],3.46%
same,max response,[6]; [19],4.47%
same,Potency,[7],inactive
COc1ccc2[nH]cc(CCN(C)C)c2c1,Potency,[1],15.8 µM (active)
same,Potency,[2],> 46 µM (inactive) and > 20.6 µM (inactive)
same,Potency,[3],> 46 µM (inactive)
same,outcome,[4],inactive
same,Potency,[5],inactive
CC(C)[C@H](NC(=O)[C@H](CCC(=O)O)NC(=O)[C@H](Cc1ccccc1)NC(=O)[C@H](C)NC(=O)[C@@H](N)Cc1ccc(O)cc1)C(=O)N[C@H](C(=O)NCC(N)=O)C(C)C,"activity change, negative = inhibition",[7],-11.9% [at 3.88 µM] (inactive)
C/C=C1/C[N@@+]2(C)CC[C@]34C(=C(C=O)[C@H]1C[C@H]32)Nc1ccccc14,Potency,[7],inactive
Cc1ccc2c(c1)Cc1c(C(=O)NC3CCCCC3)nn(-c3ccc(Cl)cc3Cl)c1-2,Potency,[7],inactive
CCCCC/C=C\C/C=C\C/C=C\CCCCCCC(=O)NCCO,"activity change, negative = inhibition",[7],-18.9% [at 3.88 µM] (inactive)
CCCC[C@@H]1CC[C@H]2CCCC(CCC)N12 (stereo partly drawn),Potency,[8],49.3 µM (active)
same,Potency,[9],inactive
same,Potency,[10],inactive
same,Potency,[11],inactive
same,Potency,[12],inactive
same,Potency,[13],inactive
same,Potency,[14],inactive
same,outcome,[15],inactive
same,outcome,[16],inactive
CC1=CC(=O)C2=C(C)C[C@H](O)[C@@H]3[C@H](OC(=O)[C@@H]3C)[C@@H]12,Potency,[8],49.3 µM (active)
same,Potency,[9],inactive
same,Potency,[10],inactive
same,Potency,[11],inactive
same,Potency,[12],inactive
same,Potency,[13],inactive
same,Potency,[14],inactive
same,outcome,[15],inactive
same,outcome,[16],inactive
CC(C)(O)[C@@H]1[C@H]2OC(=O)[C@@H]1[C@]1(O)C[C@H]3O[C@]34C(=O)O[C@H]2[C@@]14C (tested in a mixture with another compound),Potency,[2],> 46 µM (inactive)
same,Potency,[3],> 46 µM (inactive)
same,"activity change, negative = inhibition",[6],-0.708% (inactive)
same,max response,[6]; [18],-8.87%
same,max response,[6]; [19],-11.1%
same,Potency,[17],inactive
same,Potency,[7],inactive
CN1C(=O)CCS(=O)(=O)[C@H]1c1ccc(Cl)cc1,Potency,[1],inactive
same,Potency,[2],> 46 µM (inactive)
same,Potency,[3],> 46 µM (inactive)
same,outcome,[4],inactive
same,Potency,[5],inactive
same,"activity change, negative = inhibition",[6],-2.49% (inactive)
same,max response,[6]; [18],-1.62%
same,max response,[6]; [19],2.79%
same,Potency,[17],inactive
same,Potency,[7],inactive
O=C1C2CCN(CC2)C1(CO)CO,Potency,[1],inactive
same,Potency,[2],> 46 µM (inactive)
same,Potency,[3],> 46 µM (inactive) and > 9.22 µM (inactive)
same,outcome,[4],inactive
same,Potency,[5],inactive
same,Potency,[17],inactive
same,Potency,[7],inactive
CN1CCN(c2ccc3ccccc3n2)CC1,Potency,[1],10 µM (active) and 3.16 µM (active)
same,Potency,[3],> 46 µM (inactive)
same,outcome,[4],inactive
same,Potency,[5],inactive
same,"activity change, negative = inhibition",[6],-1.18% (inactive) and 2.43% (inactive)
same,max response,[6]; [18],12.9% and -15.1%
same,max response,[6]; [19],12.4% and -14.2%
same,Potency,[17],inactive
